Columns and labels:
[1] = molecular target: Serine/threonine-protein kinase MARK2 (Homo sapiens) (UniProt Q7KZI7); details: at 1 µM
[2] = molecular target: PAS domain-containing serine/threonine-protein kinase (Homo sapiens) (UniProt Q96RG2); details: at 0.1 µM
[3] = molecular target: PAS domain-containing serine/threonine-protein kinase (Homo sapiens) (UniProt Q96RG2); details: at 1 µM
[4] = molecular target: Phosphorylase b kinase gamma catalytic chain, skeletal muscle/heart isoform (Homo sapiens) (UniProt Q16816); details: at 0.1 µM
[5] = molecular target: Phosphorylase b kinase gamma catalytic chain, skeletal muscle/heart isoform (Homo sapiens) (UniProt Q16816); details: at 1 µM
[6] = molecular target: T1, Phosphorylase b kinase gamma catalytic chain, liver/testis isoform (Homo sapiens) (UniProt P15735); details: at 0.1 µM
T1 sequence (whole entry): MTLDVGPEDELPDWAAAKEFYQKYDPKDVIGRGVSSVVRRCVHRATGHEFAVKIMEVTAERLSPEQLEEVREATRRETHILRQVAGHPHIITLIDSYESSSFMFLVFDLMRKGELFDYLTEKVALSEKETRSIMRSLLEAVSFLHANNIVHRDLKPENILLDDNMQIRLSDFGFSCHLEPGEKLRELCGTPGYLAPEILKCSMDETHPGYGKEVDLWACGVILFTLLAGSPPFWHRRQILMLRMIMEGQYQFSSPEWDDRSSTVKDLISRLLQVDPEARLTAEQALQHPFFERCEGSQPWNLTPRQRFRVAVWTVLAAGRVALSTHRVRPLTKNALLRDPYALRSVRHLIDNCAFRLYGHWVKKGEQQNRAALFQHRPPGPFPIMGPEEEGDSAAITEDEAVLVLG

[7] = molecular target: T1, Phosphorylase b kinase gamma catalytic chain, liver/testis isoform (Homo sapiens); details: at 1 µM
[8] = molecular target: Serine/threonine-protein kinase pim-1 (Homo sapiens) (UniProt P11309); details: at 0.1 µM
[9] = molecular target: Serine/threonine-protein kinase pim-1 (Homo sapiens) (UniProt P11309); details: at 1 µM
[10] = molecular target: Serine/threonine-protein kinase pim-2 (Homo sapiens) (UniProt Q9P1W9); details: at 0.1 µM
[11] = molecular target: Serine/threonine-protein kinase pim-2 (Homo sapiens) (UniProt Q9P1W9); details: at 1 µM
[12] = molecular target: Serine/threonine-protein kinase pim-3 (Homo sapiens) (UniProt Q86V86); details: at 0.1 µM
[13] = molecular target: Serine/threonine-protein kinase pim-3 (Homo sapiens) (UniProt Q86V86); details: at 1 µM
[14] = molecular target: T2, MAP kinase-activated protein kinase 5 (Homo sapiens) (UniProt Q8IW41); details: at 0.1 µM
T2 sequence (whole entry): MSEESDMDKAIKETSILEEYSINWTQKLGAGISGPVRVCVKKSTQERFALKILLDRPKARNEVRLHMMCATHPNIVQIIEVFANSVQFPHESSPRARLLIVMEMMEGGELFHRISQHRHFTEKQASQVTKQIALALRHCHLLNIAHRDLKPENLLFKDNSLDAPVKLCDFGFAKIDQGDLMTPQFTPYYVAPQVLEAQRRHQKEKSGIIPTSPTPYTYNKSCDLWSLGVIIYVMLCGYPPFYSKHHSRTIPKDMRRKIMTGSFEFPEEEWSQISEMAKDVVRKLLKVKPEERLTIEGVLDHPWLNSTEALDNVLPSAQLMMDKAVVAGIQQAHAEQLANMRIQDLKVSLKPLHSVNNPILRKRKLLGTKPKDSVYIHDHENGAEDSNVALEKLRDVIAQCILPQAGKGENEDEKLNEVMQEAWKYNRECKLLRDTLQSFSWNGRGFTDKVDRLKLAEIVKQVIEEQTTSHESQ

[15] = molecular target: T2, MAP kinase-activated protein kinase 5 (Homo sapiens); details: at 1 µM
[16] = molecular target: Serine/threonine-protein kinase SIK1 (Homo sapiens) (UniProt P57059); details: at 0.1 µM
[17] = molecular target: Serine/threonine-protein kinase SIK1 (Homo sapiens) (UniProt P57059); details: at 1 µM
[18] = molecular target: Serine/threonine-protein kinase SIK2 (Homo sapiens) (UniProt Q9H0K1); details: at 0.1 µM
[19] = molecular target: Serine/threonine-protein kinase SIK2 (Homo sapiens) (UniProt Q9H0K1); details: at 1 µM
[20] = molecular target: T3, Serine/threonine-protein kinase TBK1 (Homo sapiens) (UniProt Q9UHD2); details: at 0.1 µM;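 further: values are the mean TBK1 inhibition, taken from the GSK PKIS screening data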
T3 sequence (whole entry): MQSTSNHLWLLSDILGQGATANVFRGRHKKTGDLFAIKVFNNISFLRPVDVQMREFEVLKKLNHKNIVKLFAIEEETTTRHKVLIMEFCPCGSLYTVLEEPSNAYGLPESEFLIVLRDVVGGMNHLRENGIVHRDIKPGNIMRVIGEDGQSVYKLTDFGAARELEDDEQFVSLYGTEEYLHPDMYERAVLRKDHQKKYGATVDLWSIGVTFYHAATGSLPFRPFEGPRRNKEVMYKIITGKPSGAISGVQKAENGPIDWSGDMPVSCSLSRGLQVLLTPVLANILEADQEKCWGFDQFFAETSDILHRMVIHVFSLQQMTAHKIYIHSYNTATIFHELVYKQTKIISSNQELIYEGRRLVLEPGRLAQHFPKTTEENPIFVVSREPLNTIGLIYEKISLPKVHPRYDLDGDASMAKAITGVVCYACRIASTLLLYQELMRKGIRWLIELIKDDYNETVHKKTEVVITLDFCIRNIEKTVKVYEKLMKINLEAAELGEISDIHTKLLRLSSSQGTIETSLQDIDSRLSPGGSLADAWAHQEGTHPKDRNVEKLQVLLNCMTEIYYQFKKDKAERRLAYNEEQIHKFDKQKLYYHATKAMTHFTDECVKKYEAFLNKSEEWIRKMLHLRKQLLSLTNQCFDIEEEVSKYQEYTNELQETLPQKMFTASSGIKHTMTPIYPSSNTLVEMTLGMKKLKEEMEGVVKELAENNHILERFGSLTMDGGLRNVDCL

Sequence of Phosphorylase b kinase gamma catalytic chain, skeletal muscle/heart isoform (Homo sapiens) (Q16816 whole entry, looked up, canonical isoform): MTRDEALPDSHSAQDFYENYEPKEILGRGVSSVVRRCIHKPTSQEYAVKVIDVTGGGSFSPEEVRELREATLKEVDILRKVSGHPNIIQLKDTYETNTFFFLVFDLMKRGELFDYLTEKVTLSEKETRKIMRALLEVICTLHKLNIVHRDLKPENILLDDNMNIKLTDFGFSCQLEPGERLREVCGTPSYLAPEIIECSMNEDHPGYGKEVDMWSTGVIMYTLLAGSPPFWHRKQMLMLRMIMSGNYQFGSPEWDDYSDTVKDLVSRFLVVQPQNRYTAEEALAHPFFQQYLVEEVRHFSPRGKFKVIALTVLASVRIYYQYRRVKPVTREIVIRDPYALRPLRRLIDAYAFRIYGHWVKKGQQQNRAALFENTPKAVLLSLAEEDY
Sequence of Serine/threonine-protein kinase pim-2 (Homo sapiens) (Q9P1W9 whole entry, looked up): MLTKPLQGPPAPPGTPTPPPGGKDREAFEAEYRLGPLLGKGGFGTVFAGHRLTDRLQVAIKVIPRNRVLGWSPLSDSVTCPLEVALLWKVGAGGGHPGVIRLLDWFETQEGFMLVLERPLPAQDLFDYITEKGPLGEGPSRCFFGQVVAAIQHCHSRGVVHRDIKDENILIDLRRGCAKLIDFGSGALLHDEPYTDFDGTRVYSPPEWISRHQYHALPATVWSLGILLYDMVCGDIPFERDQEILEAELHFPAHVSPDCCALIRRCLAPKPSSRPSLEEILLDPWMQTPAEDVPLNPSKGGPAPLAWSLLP
Sequence of Serine/threonine-protein kinase SIK1 (Homo sapiens) (P57059 whole entry): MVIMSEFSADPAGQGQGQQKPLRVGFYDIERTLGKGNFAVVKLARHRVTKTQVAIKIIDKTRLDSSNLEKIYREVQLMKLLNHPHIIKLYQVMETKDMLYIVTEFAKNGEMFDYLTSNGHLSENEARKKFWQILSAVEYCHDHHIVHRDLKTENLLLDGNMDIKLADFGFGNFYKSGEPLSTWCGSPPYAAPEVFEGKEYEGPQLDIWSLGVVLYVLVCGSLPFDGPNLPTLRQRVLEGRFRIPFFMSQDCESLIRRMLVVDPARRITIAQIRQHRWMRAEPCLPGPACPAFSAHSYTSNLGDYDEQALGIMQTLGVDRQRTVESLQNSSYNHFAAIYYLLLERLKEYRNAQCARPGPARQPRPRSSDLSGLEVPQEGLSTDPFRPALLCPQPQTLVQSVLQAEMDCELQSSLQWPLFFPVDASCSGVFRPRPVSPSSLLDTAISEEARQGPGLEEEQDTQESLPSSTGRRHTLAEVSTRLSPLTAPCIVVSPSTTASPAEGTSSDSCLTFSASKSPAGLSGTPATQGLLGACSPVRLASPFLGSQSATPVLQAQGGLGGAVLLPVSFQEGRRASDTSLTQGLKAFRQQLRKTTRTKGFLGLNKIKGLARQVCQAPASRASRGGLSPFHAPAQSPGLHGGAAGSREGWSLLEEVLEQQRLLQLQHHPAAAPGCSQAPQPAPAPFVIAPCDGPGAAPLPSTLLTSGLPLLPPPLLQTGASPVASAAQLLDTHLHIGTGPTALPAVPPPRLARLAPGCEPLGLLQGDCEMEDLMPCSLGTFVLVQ
Sequence of PAS domain-containing serine/threonine-protein kinase (Homo sapiens) (Q96RG2 whole entry, the tested form may be a part, canonical isoform): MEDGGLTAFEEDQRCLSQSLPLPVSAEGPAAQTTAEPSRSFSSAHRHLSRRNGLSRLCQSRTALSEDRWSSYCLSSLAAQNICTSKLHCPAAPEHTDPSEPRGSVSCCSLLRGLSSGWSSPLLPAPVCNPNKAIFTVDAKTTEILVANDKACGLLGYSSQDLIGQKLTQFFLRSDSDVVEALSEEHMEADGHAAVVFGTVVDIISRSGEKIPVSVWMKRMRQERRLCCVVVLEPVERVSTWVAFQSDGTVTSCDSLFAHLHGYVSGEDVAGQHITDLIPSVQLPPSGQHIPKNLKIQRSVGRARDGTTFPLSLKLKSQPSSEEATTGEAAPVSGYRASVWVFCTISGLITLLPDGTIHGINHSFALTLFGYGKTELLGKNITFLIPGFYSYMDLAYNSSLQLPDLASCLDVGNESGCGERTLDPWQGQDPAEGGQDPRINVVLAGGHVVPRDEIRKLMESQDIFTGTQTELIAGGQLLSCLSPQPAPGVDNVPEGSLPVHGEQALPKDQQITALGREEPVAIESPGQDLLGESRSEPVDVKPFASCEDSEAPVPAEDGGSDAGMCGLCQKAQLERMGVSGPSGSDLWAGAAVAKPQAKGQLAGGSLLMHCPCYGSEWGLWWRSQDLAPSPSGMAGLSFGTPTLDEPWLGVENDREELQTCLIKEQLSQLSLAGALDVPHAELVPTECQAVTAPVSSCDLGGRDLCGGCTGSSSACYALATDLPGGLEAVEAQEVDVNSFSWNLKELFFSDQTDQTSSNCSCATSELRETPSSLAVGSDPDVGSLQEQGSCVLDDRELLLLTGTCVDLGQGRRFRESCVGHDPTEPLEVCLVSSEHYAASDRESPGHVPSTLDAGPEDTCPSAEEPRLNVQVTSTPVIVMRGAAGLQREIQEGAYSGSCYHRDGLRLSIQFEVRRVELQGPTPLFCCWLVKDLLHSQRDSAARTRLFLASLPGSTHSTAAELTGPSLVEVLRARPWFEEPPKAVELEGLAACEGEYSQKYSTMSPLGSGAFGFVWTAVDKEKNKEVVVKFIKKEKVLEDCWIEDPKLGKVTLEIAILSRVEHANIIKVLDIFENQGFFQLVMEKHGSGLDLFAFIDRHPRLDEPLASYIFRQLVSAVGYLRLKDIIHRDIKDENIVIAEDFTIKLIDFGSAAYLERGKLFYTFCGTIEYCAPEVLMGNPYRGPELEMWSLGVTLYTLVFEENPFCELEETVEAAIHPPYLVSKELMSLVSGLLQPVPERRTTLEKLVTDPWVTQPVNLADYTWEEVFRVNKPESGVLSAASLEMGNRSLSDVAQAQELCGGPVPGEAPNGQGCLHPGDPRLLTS
Sequence of Serine/threonine-protein kinase MARK2 (Homo sapiens) (Q7KZI7 whole entry, the tested form may be a part): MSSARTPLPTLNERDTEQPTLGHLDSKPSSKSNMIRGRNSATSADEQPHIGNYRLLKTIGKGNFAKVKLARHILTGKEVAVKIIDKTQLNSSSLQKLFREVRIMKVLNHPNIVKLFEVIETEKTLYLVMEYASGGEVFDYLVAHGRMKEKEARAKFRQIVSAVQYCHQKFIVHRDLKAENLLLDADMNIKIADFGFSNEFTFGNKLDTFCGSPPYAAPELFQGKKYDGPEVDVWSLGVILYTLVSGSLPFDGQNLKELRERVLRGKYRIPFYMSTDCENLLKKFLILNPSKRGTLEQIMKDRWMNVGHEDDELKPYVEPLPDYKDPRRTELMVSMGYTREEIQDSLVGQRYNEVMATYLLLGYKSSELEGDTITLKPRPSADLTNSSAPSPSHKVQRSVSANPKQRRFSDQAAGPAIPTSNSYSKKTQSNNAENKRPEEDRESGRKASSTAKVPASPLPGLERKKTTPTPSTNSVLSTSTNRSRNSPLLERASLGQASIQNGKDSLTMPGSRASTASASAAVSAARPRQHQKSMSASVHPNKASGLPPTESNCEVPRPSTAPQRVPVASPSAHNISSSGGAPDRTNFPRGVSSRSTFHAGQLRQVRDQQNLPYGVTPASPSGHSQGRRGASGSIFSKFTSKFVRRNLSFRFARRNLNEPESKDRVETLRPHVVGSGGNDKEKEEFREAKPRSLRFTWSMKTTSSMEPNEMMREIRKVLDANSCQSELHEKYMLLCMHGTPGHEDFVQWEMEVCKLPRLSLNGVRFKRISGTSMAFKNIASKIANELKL
Sequence of Serine/threonine-protein kinase SIK2 (Homo sapiens) (Q9H0K1 whole entry, looked up): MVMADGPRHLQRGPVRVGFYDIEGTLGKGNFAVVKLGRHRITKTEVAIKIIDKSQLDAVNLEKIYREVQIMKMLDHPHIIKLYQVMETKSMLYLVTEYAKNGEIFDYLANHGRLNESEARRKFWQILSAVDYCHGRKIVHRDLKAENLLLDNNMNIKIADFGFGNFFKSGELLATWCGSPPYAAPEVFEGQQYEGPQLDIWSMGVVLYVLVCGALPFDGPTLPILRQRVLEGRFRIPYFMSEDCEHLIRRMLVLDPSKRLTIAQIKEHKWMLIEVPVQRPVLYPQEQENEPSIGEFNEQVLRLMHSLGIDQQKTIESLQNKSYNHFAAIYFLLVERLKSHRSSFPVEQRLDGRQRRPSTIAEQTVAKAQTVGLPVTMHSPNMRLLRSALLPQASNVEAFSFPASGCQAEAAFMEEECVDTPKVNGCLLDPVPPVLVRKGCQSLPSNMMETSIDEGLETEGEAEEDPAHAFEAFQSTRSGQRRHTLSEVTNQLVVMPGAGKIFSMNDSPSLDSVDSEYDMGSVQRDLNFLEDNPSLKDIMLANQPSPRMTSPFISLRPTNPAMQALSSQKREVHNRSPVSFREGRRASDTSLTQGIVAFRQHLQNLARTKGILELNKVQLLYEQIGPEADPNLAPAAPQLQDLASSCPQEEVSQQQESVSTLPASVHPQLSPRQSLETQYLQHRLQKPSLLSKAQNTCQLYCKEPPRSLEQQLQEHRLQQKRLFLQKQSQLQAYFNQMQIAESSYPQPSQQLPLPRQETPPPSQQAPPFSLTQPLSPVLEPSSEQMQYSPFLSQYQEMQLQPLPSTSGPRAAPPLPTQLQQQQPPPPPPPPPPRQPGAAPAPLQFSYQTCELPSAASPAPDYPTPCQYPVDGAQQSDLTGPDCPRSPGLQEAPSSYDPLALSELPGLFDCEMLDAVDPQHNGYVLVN

| SMILES | inhibition [1] [%] | inhibition [2] [%] | inhibition [3] [%] | inhibition [4] [%] | inhibition [5] [%] | inhibition [6] [%] | inhibition [7] [%] | inhibition [8] [%] | inhibition [9] [%] | inhibition [10] [%] | inhibition [11] [%] | inhibition [12] [%] | inhibition [13] [%] | inhibition [14] [%] | inhibition [15] [%] | inhibition [16] [%] | inhibition [17] [%] | inhibition [18] [%] | inhibition [19] [%] | inhibition [20] [%] |
| --- | --- | --- | --- | --- | --- | --- | --- | --- | --- | --- | --- | --- | --- | --- | --- | --- | --- | --- | --- | --- |
| NS(=O)(=O)c1ccc(Nc2cc(-c3ccc(O)c(F)c3)n[nH]2)cc1 | 7.38 | -0.77 | -1.58 | -0.19 | 16 | -5.86 | -3.66 | -1.13 | 0.95 | -0.39 | 0.39 | -0.55 | 1.15 | -1.43 | -1.22 | -8.2 | -0.79 | -6.2 | 8.46 | -1 |
| COc1cc(Nc2ncc(-c3ccccc3)o2)cc(OC)c1OC | 15.6 | 0.63 | -0.67 | 3.23 | 20.9 | -2.9 | -2.15 | 0.68 | 2.12 | 0.06 | 1.06 | 0.31 | 1.87 | -0.54 | 0.01 | 0.98 | 27.4 | 3.12 | 30.6 | 2.26 |
| NS(=O)(=O)c1ccc(N/N=C2\C(=O)Nc3ccc(-c4cnco4)cc32)cc1 | 16.6 | 0.16 | 4.38 | 5.17 | 27.9 | 1.94 | 4.44 | 4.65 | 38.9 | -0.37 | 24.5 | 1.42 | 15.5 | 1.08 | 3.26 | 1.71 | 14.3 | -1.16 | 7.34 | 7.17 |
| N#Cc1ccc(Oc2nccc(-c3c(-c4ccc(F)cc4)ncn3C3CCNCC3)n2)cc1 | -1.45 | -0.29 | -0.33 | 5.34 | 6.84 | 4.1 | 4.74 | 1.27 | 2.26 | -0.01 | 0.58 | 0.29 | 0.8 | 1.34 | 1.48 | 5.1 | 7.69 | 2.82 | 9.93 | 1.69 |
| c1ccc(-c2n[nH]cc2-c2ccnc(-c3ccc(OCCN4CCOCC4)cc3)c2)nc1 | 6.97 | 4.29 | 2.12 | 3.14 | 5.98 | -1.14 | -3.23 | 1.29 | 1.87 | 7.01 | 5.56 | 5.26 | 3.99 | -1.14 | -0.78 | 0.04 | -2.45 | -6.26 | -0.03 | 1.5 |
| Cc1nnc(-c2ccc(C)c(-c3ccc(C(=O)NCc4ccc(Cl)cc4)cc3)c2)o1 | 2.93 | -0.31 | 0.36 | 4.66 | 5.75 | 5.44 | 5.11 | 0.2 | 1.19 | -3.59 | -2.67 | 0.64 | 0.96 | 1.56 | 2.59 | 1.09 | 7.21 | 5.11 | 11.4 | 1.16 |
| O=C(Nc1n[nH]c2nc(-c3ccco3)ccc12)C1CC1 | 0.11 | 0.36 | -0.43 | 1.05 | 3.2 | 0.75 | -0.31 | 1.36 | 0.54 | 0.1 | -0.06 | 0.6 | -0.35 | -0.19 | -1.25 | 4.89 | 3.71 | 0.98 | 3.32 | 1.19 |
| COc1cc(C)c(N(C)C(=O)CN(C)C)cc1Nc1nc(Nc2cccc(F)c2C(N)=O)c2cc[nH]c2n1 | 1.79 | 0.61 | -1.13 | -1.13 | 2.95 | 3.64 | -0.16 | 1.05 | 3.33 | -3.42 | -2.78 | -0.52 | 0.76 | 0.02 | -1.14 | 3.07 | 5.4 | 4.5 | 2.04 | 1.26 |
| Cc1ccc(C(=O)NC(C)C)cc1-c1ccc(C(=O)NCC2CC2)cc1 | 2.12 | 0.53 | 0.4 | -0.31 | 1.18 | -5.49 | -6.57 | 0.13 | 0.56 | 0.1 | 1.24 | 1.28 | 2.53 | -1.12 | -1.11 | -0.49 | -1.49 | 0.37 | -9.28 | -1.37 |
| CN(C)c1ccc2c(c1)/C(=C/Nc1ccc(S(N)(=O)=O)cc1)C(=O)N2 | 18.6 | -0.32 | -0.69 | 15.3 | 49.3 | 2.06 | 13.8 | 1.26 | 1.23 | 0.23 | 1.18 | 0.39 | 0.56 | 0.23 | 0.46 | 3.94 | 14.7 | 5.24 | 18.2 | 6.65 |
| NC(=O)c1ccc(Oc2nccc(-c3c(-c4ccc(F)cc4)ncn3C3CCNCC3)n2)cc1 | 4.02 | -1.25 | -0.29 | 3.06 | 5.58 | 5.89 | 5.72 | 0.9 | 1.7 | -0.5 | -0.49 | 0.26 | 1.82 | 3.51 | 2.54 | 4.73 | 11.3 | 7.22 | 3.63 | 3.9 |
| O=C(Nc1n[nH]c2cc(-c3ccccc3)ccc12)C1CC1 | 3.6 | 0.21 | -1.15 | 8.27 | 7.18 | 5.27 | 4.5 | 1.3 | 0.46 | 0.26 | 0.64 | -2.16 | -2.34 | 1.27 | 0.86 | 5.14 | 9.28 | 5.24 | 12.8 | 1.84 |
| CCS(=O)(=O)c1ccc(OC)c(Nc2ncc(-c3ccccc3Cl)o2)c1 | -0.17 | 1.42 | 0.93 | 1.33 | 1.36 | 1.67 | 0.7 | -0.02 | 1.67 | -0.56 | 0.67 | -0.12 | 2.15 | 0.46 | -0.58 | 2.08 | 0.14 | 1.64 | 3.21 | 1.3 |
| COc1ccc(C2=C(N3CCc4ccccc43)C(=O)NC2=O)cc1 | 1.74 | 0.07 | -0.29 | 3.26 | 6.35 | 7.25 | 4.69 | 0.52 | 4.09 | 0.18 | 0.67 | -0.2 | 0.86 | 1.93 | 2.12 | 8.63 | 8.47 | 6.36 | 11.3 | 0.88 |

Source: ChEMBL document CHEMBL1961873, “Compounds: GSK PKIS; Assays: Nanosyn kinase panel” (2012)
